Data on seven molecules can be found in PubChem BioAssay (NCATS).

Records with an inconclusive call do not appear. Calls of active or inactive are those of the source. Unless noted, the call rests on the fitted dose curve; in most records, active means well fitted cell-killing curve with a large enough effect; inconclusive means small, poorly fitted or top-dose-only effect, or effect the other way; inactive means no such curve, though single readings can be large or run the other way.

A word on the viability: it is a per cent measure of how many cells are alive, often set against a control.

A short description of experiment [1]: Quantitative High-Throughput drug screen in 47 multiple myeloma cell lines against the NCATS MIPE library collection: OCIMY5_PLB cell viability assay (AID 1918988). Further: nearly all actives have a fitted effect of over 65% in size. Further: potency means the concentration at half of the fitted maximal effect. Summed up: (§1)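 500 cells/well; MIPE 4.0 drugs pin-transferred; 48 h, 37C, 5% CO2. CellTiter-Glo, 5 min RT, luminescence. Controls: DMSO 100%, media 0%.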
Experiment [2] in a line: Quantitative High-Throughput drug screen in 47 multiple myeloma cell lines against the NCATS MIPE library collection: OPM1_PLB cell viability assay (AID 1918989). Further: nearly all actives have a fitted effect of over 40% in size. Further: potency means the concentration at half of the fitted maximal effect. The gist of the method:
as §1

Experiment [3] is described as follows: Quantitative High-Throughput drug screen in 47 multiple myeloma cell lines against the NCATS MIPE library collection: SKMM1_PLB cell viability assay (AID 1919863). Further: nearly all actives have a fitted effect of over 35% in size. Further: potency means the concentration at half of the fitted maximal effect. To be noted: SKMM1 myeloma viability, CellTiter-Glo ATP, 48 h; viability: stronger effect = lower value. Summed up: as §1
In general terms: In ATP-based viability assays light output follows the ATP content of the culture.

A short description of experiment [4]: Quantitative High-Throughput drug screen in 47 multiple myeloma cell lines against the NCATS MIPE library collection: PE2_PLB cell viability assay (AID 1919869). Further: nearly all actives have a fitted effect of over 35% in size. Further: potency means the concentration at half of the fitted maximal effect. Summed up: as §1
Experiment [5] in a line: Quantitative High-Throughput drug screen in 47 multiple myeloma cell lines against the NCATS MIPE library collection: RPMI8226_ATCC cell viability assay (AID 1919871). Further: nearly all actives have a fitted effect of over 30% in size. Further: potency means the concentration at half of the fitted maximal effect. Summed up:
as §1

Experiment [6] in a line: Quantitative High-Throughput drug screen in 47 multiple myeloma cell lines against the NCATS MIPE library collection: OPM2_DSMZ cell viability assay (AID 1919872). Further: nearly all actives have a fitted effect of over 30% in size. Further: potency means the concentration at half of the fitted maximal effect. Summed up:
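CellTiter-Glo ATP luminescence gave viability after 48 h compound treatment at 37C of 500 multiple myeloma cells per well. Normalisation used DMSO-only wells as 100% and media-only wells as 0% viability; primary qHTS of approved and investigational drugs.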

Experiment [7] is described as follows: Quantitative High-Throughput drug screen in 47 multiple myeloma cell lines against the NCATS MIPE library collection: KMS11_JCRBsus cell viability assay (AID 1919873). Further: nearly all actives have a fitted effect of over 50% in size. Further: potency means the concentration at half of the fitted maximal effect. The gist of the method: as §1
The nature of experiment [8]: Quantitative High-Throughput drug screen in 47 multiple myeloma cell lines against the NCATS MIPE library collection: KMS28BM_JCRB cell viability assay (AID 1919874). Further: nearly all actives have a fitted effect of over 35% in size. Further: potency means the concentration at half of the fitted maximal effect. Summed up: as §1
A short description of experiment [9]: qHTS drug screen for cell cycle checkpoint inhibitors in PARPi-resistant BRCA-mutant ovarian cancer cell lines. (AID 1963452; calls by dose curve). The following applies: PEO1/OlaR viability, CellTiter-Glo luminescence, 96 h, stronger effect = lower value. Summed up:
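PEO1, PEO4 and PEO1/OlaR ovarian cancer cells, 600 per well, exposed 96 h at 37C to a dilution series. Viability read by CellTiter-Glo luminescence, normalized to DMSO and empty wells; activity summarized as Z-AUC.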
(Quantitative high-throughput screening tests each substance at several concentrations.)

Experiment [10] is described as follows: qHTS for identification of novel therapeutic agents for treatment of microphthalmiaassociated transcription factor (MiT) renal cell carcinoma (RCC) (AID 1963991; calls by dose curve; further: potency means the concentration at half of the fitted maximal effect). To be noted: CellTiter-Glo, 48 h; for z-score: stronger effect = lower value. The gist of the method: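 Three TFE3-fusion RCC cell lines (UOK109, UOK124, UOK145), 500 cells/well, were exposed to the 1912-compound MIPE 4.0 library for 48 hours at 37 C. Viability was read by CellTiter-Glo luminescence, normalised to DMSO (100%) and empty wells (0%), with 11-concentration curve fits.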

A short description of experiment [11]: Quantitative High-Throughput drug screen in 47 multiple myeloma cell lines against the NCATS MIPE library collection: PCM6_Riken cell viability assay (AID 1919870). Further: nearly all actives have a fitted effect of over 30% in size. Summed up:
as §1

Experiment [12] is described as follows: Quantitative High-Throughput drug screen in 47 multiple myeloma cell lines against the NCATS MIPE library collection: U266_ATCC cell viability assay (AID 1919864). Further: nearly all actives have a fitted effect of over 35% in size. Further: potency means the concentration at half of the fitted maximal effect. The gist of the method:
as §1

The nature of experiment [13]: Quantitative High-Throughput drug screen in 47 multiple myeloma cell lines against the NCATS MIPE library collection: XG6_PLB cell viability assay (AID 1919865). Further: nearly all actives have a fitted effect of over 40% in size. Further: potency means the concentration at half of the fitted maximal effect. The gist of the method:
as §1

The nature of experiment [14]: Quantitative High-Throughput drug screen in 47 multiple myeloma cell lines against the NCATS MIPE library collection: XG1_PLB cell viability assay (AID 1919866). Further: nearly all actives have a fitted effect of over 35% in size. Further: potency means the concentration at half of the fitted maximal effect. The gist of the method: as §1
A short description of experiment [15]: Quantitative High-Throughput drug screen in 47 multiple myeloma cell lines against the NCATS MIPE library collection: VP6_DJ cell viability assay (AID 1919867). Further: nearly all actives have a fitted effect of over 40% in size. Further: potency means the concentration at half of the fitted maximal effect. The gist of the method: as §1
The nature of experiment [16]: Quantitative High-Throughput drug screen in 47 multiple myeloma cell lines against the NCATS MIPE library collection: UTMC2_PLB cell viability assay (AID 1919868). Further: nearly all actives have a fitted effect of over 55% in size. To be noted: CellTiter-Glo ATP luminescence, 48 h; viability (% of DMSO control): at 45.8 µM (top of the series). The gist of the method:
as §1

The mark [17] stands for this setting: measured here: PEO1 parental Z-AUC.
[18] abbreviates: TFE3-RCC UOK109 viability, measured here: UOK109 Z-AUC.
The mark [19] stands for this setting: TFE3-RCC viability, measured here: UOK124 Z-AUC.
Where [20] appears, read: TFE3-RCC viability, measured here: UOK145 Z-AUC.

Turning to `COc1cc([C@@H]2c3cc4c(cc3[C@@H](O)C3COC(=O)C32)OCO4)cc(OC)c1O` (some centres not stated), the Potency in [1] is 0.0105 µM (active); in experiment [2], 0.0526 µM (active); in experiment [3], 0.0166 µM (active); in [4], 0.0526 µM (active); in [5], 0.118 µM (active); in experiment [6], 0.0418 µM (active). Also, the Potency in [7] is 0.0093 µM (active); in experiment [8] it was 0.0033 µM (active); in experiment [10] (TFE3-RCC UOK109 viability) it was 0.0418 µM (active). The Z-AUC in experiment [9] is -0.729 (inactive); in experiment [9] (setting [17]) it was -0.507; in [9] (measured here: PEO4 Z-AUC), -1.03. Moreover, the z-score is -1.65 in experiment [10] (setting [18]), -1.93 in experiment [10] (setting [19]) and -1.12 in experiment [10] (setting [20]).
Regarding `CC(=Cc1csc(C)n1)[C@@H]1C[C@H]2O[C@@H]2CCC[C@H](C)[C@@H](O)[C@@H](C)C(=O)C(C)(C)[C@@H](O)CC(=O)O1`, the Potency entry in experiment [1], in [4], in experiment [11], in experiment [5], in experiment [6] and in experiment [7] was “inactive” throughout. The Potency entry in [8] is “inactive”. Also, in experiment [3], the viability is 81.4% (inactive). Besides, the figures for the z-score in experiment [10] (setting [18]), in experiment [10] (setting [19]) and in [10] (setting [20]) were -3.27, -1.59 and -2.88, respectively.
For the molecule `CCOC(=O)c1cncn1[C@H](C)c1ccccc1`, the Potency entry in [1], in [12], in experiment [13], in experiment [14], in experiment [15] and in experiment [4] was “inactive” in each case. For the same molecule, the Potency entry in [11], in experiment [5], in experiment [6] and in [8] was “inactive” throughout. Besides, the z-score in [10] (setting [18]) came out at 1.85; in [10] (setting [19]), 0.442; in experiment [10] (setting [20]) it was 0.512.
For `C=C[C@@H]1CN2CCC1C[C@@H]2[C@@H](O)c1ccnc2ccccc12` (some centres not stated), the Potency in experiment [1] was 20.9 µM (active); in experiment [2] it was 16.6 µM (active); in experiment [12], 13.2 µM (active); in experiment [13], 18.7 µM (active); in [14] it was 23.5 µM (active); in experiment [4], 23.5 µM (active). In addition, the Potency in [6] is 20.9 µM (active); in experiment [7] it was 20.9 µM (active); in [8], 23.5 µM (active).
Consider `O=c1[nH]c2ccccc2n1C1CCN(Cc2ccc(-c3[nH]c4cc5ncnc5cc4nc3-c3ccccc3)cc2)CC1`, for which the Potency in experiment [1] was 16.6 µM (active); in experiment [2], 2.64 µM (active); in [3], 20.9 µM (active); in experiment [13], 7.43 µM (active); in experiment [15] it was 9.35 µM (active); in experiment [4], 2.35 µM (active). In addition, the Potency is 13.2 µM (active) in [5], 18.7 µM (active) in [6], 20.9 µM (active) in experiment [7] and 18.7 µM (active) in experiment [8]. Also, the Z-AUC in [9] is -0.823 (inactive); in experiment [9] (setting [17]), -0.392; in experiment [9] (measured here: PEO4 Z-AUC) it was -0.582.
Regarding `C1=C2CCCN[C@H]2[C@@H]2C[C@H]1[C@@H]1CCCCN1C2`, the Potency entry in [1], in [2], in experiment [12], in [13], in [4] and in [5] was “inactive” each time. For the same molecule, the Potency result in [6], in experiment [7] and in experiment [8] was “inactive” each time. In experiment [3], the viability is 99.4% (inactive). Also, the z-score is -0.0816 in experiment [10] (setting [18]), 0.828 in experiment [10] (setting [19]) and 0.304 in [10] (setting [20]).
Consider `O=C1C=CC[C@@H]2[C@H]3CCCN4CCC[C@@H](CN12)[C@@H]34`, for which the Potency in experiment [1] is 2.96 µM (active); in experiment [12], 16.6 µM (active). For the same molecule, the Potency entry in experiment [16], in [6] and in experiment [7] was “inactive” each time. Besides, the figures for the Z-AUC in [9], in experiment [9] (setting [17]) and in experiment [9] (measured here: PEO4 Z-AUC) were 0.0265 (inactive), 1.52 and 0.946, respectively.
